The entries come from a sample that favours hits as a whole.
IL1B secr inh: qHTS for Inhibitors of Inflammasome Signaling: IL-1-beta AlphaLISA Primary Screen; THP-1 LPS/ATP IL-1B secretion, AlphaLISA, 16 h; hits give low values; activity change, % at 57.5 µM; hit rate 4.7% among 360,000; in the data active = activity change below about -50%; inconclusive = mostly about -30% to -49%
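THP-1 cells pretreated 1 hr with compounds (up to 57.5 uM final), then stimulated with LPS (250 ng/mL final) plus ATP (1.25 mM final); secreted IL-1B measured by AlphaLISA after 16 hr, decreased signal indicating inhibition.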
HT1080-NT tox: qHTS for induction of synthetic lethality in tumor cells producing 2HG: qHTS for the HT-1080-NT fibrosarcoma cell line. HT-1080-NT fibrosarcoma viability, CellTiter-Glo ATP luminescence, 48 h. Potency, µM (top dose mostly 46.1 µM), actives largely listed as cytotoxic. hit rate 1.6% among 360,000;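 also: NT is the 2HG producing partner of a matched IDH1 knockdown line; nearly all actives have a fitted effect of over 55% in size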
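Toxicity toward the 2HG-producing NT line was scored as %Activity, normalised to DMSO and no-cell wells, from CellTiter-Glo luminescence after 48 hours' treatment.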
12-LOX inh: Primary qHTS assay for inhibitors of human arachidonate 12S-lipoxygenase (ALOX12): Round 2 | Polyunsaturated fatty acid lipoxygenase ALOX12 (Homo sapiens), P18054 | purified 12hLO, xylenol orange hydroperoxide absorbance | Potency, µM (top dose mostly 108 µM), usual class: inhibitors | hit rate 1.1% among 580,000 | AID 1671190, 2021
Target sequence (P18054 whole entry, looked up): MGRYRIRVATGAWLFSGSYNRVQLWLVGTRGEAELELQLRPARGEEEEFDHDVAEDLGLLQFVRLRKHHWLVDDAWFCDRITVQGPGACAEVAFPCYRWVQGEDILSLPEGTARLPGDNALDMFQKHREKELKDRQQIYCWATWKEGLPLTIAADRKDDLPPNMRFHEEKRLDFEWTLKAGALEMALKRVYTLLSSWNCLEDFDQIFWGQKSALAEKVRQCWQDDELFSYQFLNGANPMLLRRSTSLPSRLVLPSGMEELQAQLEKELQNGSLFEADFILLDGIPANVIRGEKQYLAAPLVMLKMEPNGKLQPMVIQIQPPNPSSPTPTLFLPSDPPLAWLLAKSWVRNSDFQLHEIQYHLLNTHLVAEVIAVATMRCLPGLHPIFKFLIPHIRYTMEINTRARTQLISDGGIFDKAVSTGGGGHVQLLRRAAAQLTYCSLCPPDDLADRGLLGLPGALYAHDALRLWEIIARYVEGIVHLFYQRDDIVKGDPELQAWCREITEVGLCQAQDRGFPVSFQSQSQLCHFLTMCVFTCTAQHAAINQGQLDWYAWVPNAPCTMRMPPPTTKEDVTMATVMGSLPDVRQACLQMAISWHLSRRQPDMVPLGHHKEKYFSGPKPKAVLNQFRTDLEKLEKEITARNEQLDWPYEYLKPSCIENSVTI
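Hydroperoxide product was detected by ferrous iron/xylenol orange as the 573 to 405 nm absorbance ratio. Arachidonic acid at 40 uM (final) was turned over for 30 min at room temperature by 150 nM human 12hLO, pH 7.0 Hepes buffer, after 15 min compound preincubation.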
HT1080 IDH1KD tx: qHTS for induction of synthetic lethality in tumor cells producing 2HG: qHTS for the HT-1080-IDH1KD cell line. HT-1080 IDH1 knockdown viability, ATP luminescence, 48 h. Potency, µM (highest dose often 46.1 µM), usual class: cytotoxic. hit rate 2% among 360,000
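Luminescent ATP read-out (CellTiter-Glo, 10 min at room temperature) after 48 h compound exposure at 37 °C gave viability of IDH1-knockdown HT-1080 cells. Activity was normalised to DMSO and cell-free wells, then fitted as concentration-response curves.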
TDP1 cell noCPT: qHTS for Inhibitors of human tyrosyl-DNA phosphodiesterase 1 (TDP1): qHTS in cells in absence of CPT | DT40 Tdp1-/- hTDP1 cells, no CPT, ATP luminescence, 48 h | Potency, µM (doses to about 46.2 µM), usual class: inhibitors | hit rate 15% among 420,000; also: nearly all actives have a fitted effect of over 55% in size
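Cells were dispensed at 400 per well, compounds added by pin tool, plates incubated ≥48 hr at 37 °C, then CellTiter-Glo added for 30 min at room temperature before luminescence reading. Line: DT40 Tdp1-/- complemented with hTDP1; camptothecin omitted.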
TDP1 cell CPT: qHTS for Inhibitors of human tyrosyl-DNA phosphodiesterase 1 (TDP1): qHTS in cells in presence of CPT | chicken DT40 Tdp1-/-;hTDP1 cells + 20 nM CPT, ATP luminescence, 48 h | Potency, µM (titrated, usually from 46.2 µM), hits mostly inhibitors | hit rate 12% among 420,000 | AID 686979, 2013; also: nearly all actives have a fitted effect of over 55% in size
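Chicken DT40 Tdp1-/- cells complemented with human TDP1, 400 cells/well, exposed to compounds plus 20 nM camptothecin for at least 48 h at 37 C; viability read as ATP content by CellTiter-Glo luminescence.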
A number is an active result; n = inactive; u = inconclusive; x = no result given; ! = repeats disagree. Unless noted, calls follow the shape of the dose curve; as a rule, active = well fitted curve in the direction sought with a large enough effect; inconclusive = small, poorly fitted or top-dose-only effect, or another doubt; inactive = no such curve, though single readings can be large; an effect the other way counts as inactive or inconclusive.

SMILES	IL1B secr inh	HT1080-NT tox	12-LOX inh	HT1080 IDH1KD tx	TDP1 cell noCPT	TDP1 cell CPT
CCc1cc(=O)n2[nH]c(-c3ccccc3)c(-c3ccccc3)c2n1	n	u	n	u	21µM	u
COc1cccc(NC(=S)Nc2cc(C)cc(C)n2)c1	x	n	n	n	n	n
Cc1cccc(C(=O)N2CCC(=O)N([C@H](COCc3cccc(C(F)(F)F)c3)Cc3ccccc3)CC2)c1	n	u	u	u	16µM	u
O=C(C[n+]1cc(-c2ccc(F)cc2)n2c1CCC2)Nc1nc(-c2ccc(F)cc2)cs1	n	n	n	n	u	u
Cc1cc(/C=C(\C#N)C(=O)N2CCOCC2)c(C)n1C1CCCC1	n	n	n	n	12µM	u
CCc1ccc(NC(=O)CCC(=O)N2CCSc3ccccc32)cc1	n	n	n	n	u	20.6µM
CCCCn1c(C)c(C)c2c1ncn1nc(-c3cccs3)nc21	x	x	n	x	x	x
Cc1ccc2nc(/C(C#N)=C\c3ccc(N4CCOCC4)o3)[nH]c2c1	n	n	u	n	21µM	13µM
COc1ccc2c(c1)C(CC(C)=O)N(c1ccc(-c3cccs3)cc1)C(c1ccsc1)=C2 (stereo not given)	n	n	n	n	4.61µM	3.66µM
Clc1ccc(C2[C@H]3CN(Cc4cccnc4)[C@H](c4ccccc4)C34CC2(c2ccccc2)C4)cn1 (stereo not given in full)	n	n	n	n	u	u
CCO[C@H]1COC[C@@H]1NC(=O)c1csc(-c2cccs2)n1	x	x	n	x	x	x
C=CCC1(CC=C)CCCN1C(=O)c1ccc2oc(CCCC)nc2c1	n	n	n	n	10µM	12µM
CC1(C)Cc2c(sc3ncn4nc(C(=O)NCc5ccco5)nc4c23)CO1	x	x	n	x	x	x
CCc1ccc2[nH]c(=O)c(CN(Cc3ccc4c(c3)OCO4)Cc3nnnn3C3CCCC3)cc2c1	-66.0	u	n	u	u	18.4µM
CC(=O)CC1(OC(C)=O)C(=O)N(C)c2ccccc21 (stereo not given)	u	n	n	u	2.9µM	3.7µM
Cn1c(C(=O)NCCN2CCCCCC2)cc2c(=O)n(C)c3ccccc3c21	n	n	n	n	u	u
O=C(NCc1ccccc1)NCC12CC3CC(CC(C3)C1)C2	n	n	n	n	u	u
C=CCOc1ccc(/C(O)=C2\C(=O)C(=O)N(CCCOC)C2c2ccc(O)c(OC)c2)cc1 (stereo not given)	n	n	u	n	n	n
Cc1cccc(Cc2c(C)nc3nc(SCC(=O)NCc4ccc(F)cc4)nn3c2C)c1	x	x	n	x	23µM	16µM
CCc1nn2c(NCc3ccccn3)cc(C)nc2c1-c1ccc(Cl)cc1	x	x	n	x	x	x
CCCNC(=O)c1c[nH]c2ccc(S(=O)(=O)N(C)c3ccc(OCC)cc3)cc2c1=O	n	n	n	n	23µM	u
S=C1CCC(c2ccc(Br)cc2)=NN1c1ccccc1	n	n	n	n	u	u
O=[N+]([O-])c1ccc(/C=C2\CCC(C3=CCCC3)=C2N2CCOCC2)cc1	u	n	u	n	16µM	u
COc1ccc(/C=C2\C(=O)NCC(=O)N2C)cc1	n	n	u	n	u	u
Cc1ccc(NC(=S)c2nc3ccccc3[nH]2)cc1	n	n	n	n	10.3µM	13µM
SMILES	IL1B secr inh	HT1080-NT tox	12-LOX inh	HT1080 IDH1KD tx	TDP1 cell noCPT	TDP1 cell CPT
CC(C)(CNc1ccc([N+](=O)[O-])cc1C#N)N1CCOCC1	n	n	n	n	n	n
COc1ccc(CCn2c(S)nc3ccccc3c2=O)cc1	n	n	x	n	n	n
CCOC(=O)N1CCC(Nc2ncnc3c2cnn3-c2ccccc2)CC1	n	n	n	n	11µM	u
S=c1[nH]nc(CN2CCCCC2)n1Cc1ccccc1	n	n	n	u	16µM	15µM
COc1ccc(-c2noc3c2-c2nc(-c4ccccc4C)sc2CC3)cc1	n	13µM	n	u	u	u
O=S(=O)(c1ccc(F)cc1F)N1CCN(c2nc(-c3cccs3)nc3ccccc23)CC1	x	n	x	n	u	u
COc1ccc(-c2coc3cc(OCC(=O)NCc4cccc(Cl)c4)ccc3c2=O)cc1	x	x	n	x	x	x
Cc1cccc(Nc2nc3ccccc3n3nnnc23)c1	n	n	n	n	u	n
OC(c1cn2cc(-c3ccccc3)nc2s1)(C(F)(F)F)C(F)(F)F	x	x	n	x	x	x
O=C(c1cccc(OC(F)(F)F)c1)N1CC(CO)C2(CCNCC2)C1 (stereo not given)	x	x	n	x	x	x
CCCCCCC(=O)N1CCCC(c2nc(-c3cccc(OC)c3)no2)C1 (stereo not given)	-62.5	n	n	n	u	n
Cc1ccc(Cn2ncc3c(N4CCN(C5CCCC5)CC4)ncnc32)cc1	n	n	n	n	n	u
CC(C)C[C@H]1CNC(=O)C(=O)N1C[C@@H]1CCCN1C[C@H](CC(C)C)N1C[C@H](Cc2ccc(O)cc2)N(CCc2ccccc2)C(=O)C1=O	n	n	n	n	n	n
C=COCCCNc1ncnc2sc(-c3ccccc3)cc12	n	n	n	n	15µM	16µM
Cc1cc(C)cc(NC(=O)Cn2cc(C(=O)C3CCCCC3)c3ccccc32)c1	x	x	n	x	23µM	18µM
Cc1ccc(-c2c(CN3CCN(c4cccc(C)c4C)CC3)csc2C)cc1	x	x	u	x	21µM	15µM
O=C(NCC(c1ccc(F)cc1)N1CCOCC1)c1ccc(-c2ccccc2)cc1 (stereo not given)	n	n	n	n	u	16.4µM
COc1ccc(C2C(C#N)=C(N)N(c3ccccc3)C3=C2C(=O)CCC3)cc1Cn1cc([N+](=O)[O-])cn1 (stereo not given)	-74.4	u	u	u	u	u
CCC/C=C1/CCCOC(C(=O)NCc2ccc(C)o2)(C(F)(F)F)C1 (stereo not given)	-63	u	n	n	10µM	7.3µM
O=C(Nc1cc(Cl)cc(Cl)c1)c1cnn2c(C(F)F)cc(C3CC3)nc12	x	x	n	x	x	x
